The source of these data is PubChem BioAssay AID686979 (National Center for Advancing Translational Sciences (NCATS), 2013).

Hit rate of the full screen: of about 420,000 compounds, about 50,000 (12%) were called active. About 26% were inconclusive and are not listed. The sample as a whole holds a higher share of actives than the screen did. Values without a mark were called inactive. Calls follow the shape of the dose curve; as a rule, active = well fitted inhibition curve with a large enough effect; inconclusive = small, poorly fitted or top-dose-only effect; inactive = flat fitted curve, though single readings scatter.
% is scaled to controls: 0 for no effect and ±100 for the full control effect; potency is read from the fitted curve at half-maximal effect.

The assay in a line: qHTS for Inhibitors of human tyrosyl-DNA phosphodiesterase 1 (TDP1): qHTS in cells in presence of CPT. Also: nearly all actives have a fitted effect of over 55% in size. The note with it: chicken DT40 Tdp1-/-;hTDP1 cells + 20 nM CPT, ATP luminescence, 48 h; series mostly up to 46.2 µM; activity change, negative = growth inhibition: at the top concentration. The procedure, abridged: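 Chicken DT40 Tdp1-/- cells stably complemented with human TDP1 were seeded at 400 cells/well in medium containing 20 nM camptothecin, exposed to pin-transferred compounds, and grown at 37 °C for at least 48 hr. Viability was read as ATP luminescence.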
On to `O=C(c1ccco1)N1CCC2(CC1)CCN(c1ncccn1)CC2`, for which the “activity change, negative = growth inhibition” value was -25.7%.

Take `CCNC(=O)N1CCCC(C(=O)c2ccc(-c3ccccc3)cc2)C1` (configuration not stated): the Potency was 20.6 µM (active). Consider `COc1cc(NC(=O)C2CC(c3ccccc3O)=NO2)c(OC)cc1Cl` (configuration not stated), for which the “activity change, negative = growth inhibition” value is 22.2%. On the same count and under the same terms, under `CC(=O)c1cccc(NC(=S)N2CCCC2)c1` stands 48.5%. Same read-out and setting: the same measure for `COc1ccc(CCn2c3c(c(=O)[nH]c2=S)CN(C(C)C)CN3)cc1OC`: -13%. In the case of `FCOC(C(F)(F)F)C(F)(F)F`, the “activity change, negative = growth inhibition” value was 7.71%. With `CCOC(=O)C1=C(CNC2CCCCC2)NC(=O)NC1c1cc(C)ccc1C` (configuration not stated), the Potency was 25.9 µM (active). Turning to `O=c1c2cccnc2n(Cc2cccc(F)c2)c(=O)n1Cc1ccccc1Cl`, the Potency is 14.6 µM (active).

Regarding `CCOC(=O)C1CCc2nc3ccccc3c(=O)n21` (configuration not stated), the “activity change, negative = growth inhibition” value is -5.68%. The same measure, in the same setting: the same measure for `OCC1(CCOc2ccccc2)CCN(Cc2cn[nH]c2-c2ccccc2)CC1`: -27.5%; for `CN(C)S(=O)(=O)c1ccc(NC(=O)N2CCOCC2)cc1`: -5.71%.

Take `O=C(c1cccc(S(=O)(=O)Nc2ccccc2Cl)c1)N1CCN(C(=O)c2ccco2)CC1`: the “activity change, negative = growth inhibition” value was -7.9%. Still for that read-out and setting: the same measure for `Cc1ccc(C(=O)OCC(=O)NC(=O)Cc2ccccc2)c(O)c1`: 5.48%; for `O=C(OCN1C(=O)c2ccccc2C1=O)/C(=C\c1ccco1)NC(=O)c1ccccc1`: 1.01%; for `CSc1ccccc1C(=O)OCC(=O)N1CCN(C(C)=O)CC1`: -0.484%. Regarding `O=S(=O)(NCCc1csc(-c2ccccc2)n1)c1cccnc1`, the “activity change, negative = growth inhibition” value is -19.1%. Still for that read-out and setting: the same measure for `O=C1NC(CC(=O)N2CCC(n3c(C4CCC4)nc4cccnc43)CC2)c2ccccc21` (configuration not stated): -6.43% [at 9.04 µM]. Same read-out and setting: the same measure for `CCC(C)C(CO)NC(=O)/C=C/[C@H]1O[C@@H](n2cnc3c(NC(=O)c4ccccc4)ncnc32)[C@H](O)[C@@H]1O` (some centres not stated): 3.57%. `O=C(CCC(=O)c1ccccc1)NCc1cccc(C(F)(F)F)c1`: the “activity change, negative = growth inhibition” value is -19%. Regarding `COc1ccc(N)cc1NC(=O)CN1CCOCC1`, the “activity change, negative = growth inhibition” value is -5.1%.

Take `Cn1nnc2cc(C(=O)NCCC3=CCCCC3)ccc21`: the “activity change, negative = growth inhibition” value was -5.42%. Still for that read-out and setting: under `CCS(=O)(=O)N1Cc2ccccc2CC1C(=O)Nc1nc2ccc(F)cc2s1` (configuration not stated) stands -0.226%. For `CCc1ccc(NC(=O)c2sc3nc4c(cc3c2N)CN(CC)CC4)cc1`, the Potency is 23.1 µM (active).

For the molecule `CC(C)C[C@H]1CNC(=S)N1C[C@H]1CCCN1C[C@H](Cc1ccc(O)cc1)N1C[C@H](Cc2ccc(O)cc2)N(CC2CCCCC2)C1=S`, the Potency was 25.9 µM (active). For `CCCNC(=O)C1(C)CCN(C(=O)c2ccc(F)cc2Cl)C1` (configuration not stated), the “activity change, negative = growth inhibition” value is -2.93%.

Regarding `O=c1c2ccccc2nc2n1C(CSc1ccc(F)cc1)CN2` (configuration not stated), the “activity change, negative = growth inhibition” value is 3.24%. On the same count and under the same terms, under `COc1cccc(C(=O)Nc2ccc(NC(=O)c3ccco3)cn2)c1` stands -16.7%. Still for that read-out and setting: under `CCCC(C)C(=O)Nc1ccc(NC(C)=O)cc1` (configuration not stated) stands -2.66%. The same measure, in the same setting: under `O=C(Cc1ccc(Cl)cc1)Nc1ccc2nn(-c3ccc(Cl)cc3)nc2c1` stands -7.92%; under `CNC[C@@H]1Oc2c(NS(C)(=O)=O)cccc2C(=O)N([C@@H](C)CO)C[C@H]1C`, -3.82%.

Turning to `CCN(CC)S(=O)(=O)c1ccc(N(C)Cc2cccc(OC)c2OC)nc1`, the Potency was 23.1 µM (active).

In the case of `COc1cc(CN2CCCN(C)CC2)c([N+](=O)[O-])cc1OC`, the “activity change, negative = growth inhibition” value is -17.5%.

On to `Oc1ccc(-c2cccc(-c3ccc(O)cc3)c2)cc1`, for which the “activity change, negative = growth inhibition” value was -21.4%. Still for that read-out and setting: the same measure for `COc1ccc(CCNS(=O)(=O)c2cc3c(cc2C)NC(=O)CO3)cc1OC`: 1.71%. On the same count and under the same terms, the same measure for `COc1ccc2c(c1)CCc1cnc(-n3ncc(C(=O)NCc4cccnc4)c3C3CC3)nc1-2`: -5.66% [at 9.04 µM]; for `Cc1cc(N2CCOCC2)nc(-c2ccc(Br)cc2)n1`: -12.4%; for `CCOC(=O)C1CCN(c2csc3ccc(C)cc3c2=O)CC1`: 4.08%. Still for that read-out and setting: under `CC(=O)N[C@@H](C)C(=O)N1CCC(n2nccc2NC(=O)CCCc2ccccc2)CC1` stands 7.97%.

For the molecule `CCc1ccc(C(=O)NC(=S)Nc2ccccc2N2CCOCC2)cc1`, the “activity change, negative = growth inhibition” value was -29.2%.

As for `O=C(CN1CCN(Cc2ccc(Cl)cc2)C1=O)NCc1ccc(F)cc1`, the “activity change, negative = growth inhibition” value was -26.3%. In the case of `Oc1ccc(-c2nc3ccccc3nc2-c2ccc(O)cc2O)c(O)c1`, the “activity change, negative = growth inhibition” value was -11.8%.

With `COc1ccc(C(=O)COC(=O)c2ccc3ccccc3n2)cc1`, the Potency was 20.6 µM (active).

With `Cc1cc(C(=O)Nc2ccccc2N2CCOCC2)c2ccccc2n1`, the “activity change, negative = growth inhibition” value is -11.9%. `COc1ccccc1CNC(=O)c1cc(-c2cc(Cl)ccc2C)n[nH]1`: the Potency is 16.4 µM (active). For the molecule `Cc1nnc(NC(=O)CSc2nccn2-c2cccc(C)c2C)s1`, the Potency was 4.61 µM (active). On to `CCOc1ccc(/C(O)=C2/C(=O)C(=O)N(Cc3cccnc3)C2c2ccc(N(C)C)cc2)c(C)c1` (configuration not stated), for which the “activity change, negative = growth inhibition” value was -2.62%. Still for that read-out and setting: under `COc1cc(C(=O)OCCCN2CCOCC2)cc(OC)c1OC` stands -16.7%. Take `CCC(=O)Nc1nnc(S(=O)(=O)N(CC(C)C)c2ccccc2)s1`: the “activity change, negative = growth inhibition” value was 1.07%. `CCOc1ccc(OCC)c(-c2c(=O)n(OCc3ccc(Cl)cc3)c3ccccc3[n+]2[O-])c1`: the Potency is 7.31 µM (active). Turning to `COc1cc(OC)cc(-c2c(-c3cccs3)c3cc(-c4ccc(OC)nc4)ccc3n2C)c1`, the Potency is 20.6 µM (active). On to `Cc1ccc2oc3c(c(=O)c2c1)C(c1ccc(O)cc1)N(Cc1ccc2c(c1)OCO2)C3=O` (configuration not stated), for which the Potency was 14.6 µM (active). Turning to `CCc1cccc(NC(=O)CCC(=O)O)c1`, the “activity change, negative = growth inhibition” value was -0.994%. In the case of `CC(=O)c1cccc(NC(=O)c2cc(C)nn2-c2ccccc2)c1`, the “activity change, negative = growth inhibition” value is 2.05%. On to `COc1ccc(OCC(=O)N2CCOCC2)cc1`, for which the “activity change, negative = growth inhibition” value was -13.8%. For `CN(C)c1ccc(CN2CCOc3ccc(CN4CCC(O)(c5cccnc5)CC4)cc3C2)cc1`, the activity change, negative = growth inhibition is -11.9% [at 9.04 µM]. Consider `O=c1c(-c2cccc(Cl)c2)c[nH]n1-c1ccccc1`, for which the “activity change, negative = growth inhibition” value is 7.4%. As to `Cc1ccccc1OC/C(O)=C(\C#N)c1nc2ccccc2[nH]1`, the “activity change, negative = growth inhibition” value was -3.62%. Same read-out and setting: under `CCOc1ccc(NC(=O)CCNC(=O)c2ccc(Br)cc2)cc1` stands -9.36%. Regarding `O=C(COc1ccc(Cl)cc1)NC(=S)Nc1ccccc1N1CCOCC1`, the “activity change, negative = growth inhibition” value is 8.34%. `O=C1CC2(CCCC2)Oc2ccc(Cl)cc21`: the “activity change, negative = growth inhibition” value was -14.3%. On the same count and under the same terms, under `CCCc1nc(N)nc2c1C(=O)CC(C)(C)C2` stands -16.3%. As to `CC1=CC(=NNS(=O)(=O)c2ccc([N+](=O)[O-])cc2)CC(C)(C)C1`, the “activity change, negative = growth inhibition” value was -24.4%.
